Screening data from PubChem BioAssay.
In the library only some 8.8% were active in any assay of this set; here they are far more common.
KB-3-1 tox: KB-3-1 parental cell cytotoxicity; Potency, µM (top dose mostly 46.1 µM), usual class: cytotoxic; KB-3-1 viability, CellTiter-Glo ATP luminescence, 72 h; 1.4% of 400,000 active; AID 1347075; also: potency is read from the fitted curve at half-maximal effect; nearly all actives have a fitted effect of over 60% in size
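Viability of parental KB-3-1 cells, measured by CellTiter-Glo luminescence, followed a 72 h incubation at 37 °C with pinned compounds in phenol-red-free DMEM containing 10% FBS.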
KB-V1 cytotox: KB-V1 MDR subline cytotoxicity; KB-V1 MDR cells viability, CellTiter-Glo, 72 h; 3.4% of 400,000 active; Potency, µM (top dose mostly 46.1 µM), most hits filed as cytotoxic; also: potency is read from the fitted curve at half-maximal effect; nearly all actives have a fitted effect of over 60% in size
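Potencies derive from concentration-effect curves fitted to normalized luminescence (CellTiter-Glo) of KB-V1 cells treated for 72 h at 37 degrees C in phenol-red-free DMEM containing 10% FBS.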
IL1B secr inh: blocks inflammasome-driven IL-1 beta release. THP-1 LPS/ATP IL-1B secretion, AlphaLISA, 16 h; hits give low values. activity change, % at 57.5 µM. 4.7% of 360,000 active; in the data active = activity change below about -50%; inconclusive = mostly about -30% to -49%
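THP-1 cells pretreated 1 hr with compounds (up to 57.5 uM final), then stimulated with LPS (250 ng/mL final) plus ATP (1.25 mM final); secreted IL-1B measured by AlphaLISA after 16 hr, decreased signal indicating inhibition.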
HT1080 IDH1KD tx: toxicity to HT-1080 IDH1 knockdown cells (counter line); HT-1080 IDH1 knockdown viability, ATP luminescence, 48 h; Potency, µM (doses to about 46.1 µM), without a hit: at the highest dose activity, negative = toxicity, hits mostly cytotoxic; AID 686971; 2% of 360,000 active;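 also: potency is read from the fitted curve at half-maximal effect; 0% = DMSO wells and -100% = cell-free medium wells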
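In this qHTS, HT-1080 cells depleted of IDH1 are exposed for 48 h at 37 °C to compound titrations. Toxicity is scored from CellTiter-Glo luminescence, with DMSO as full viability and medium alone as none.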
HT1080NT lethal: kills 2HG-producing HT-1080-NT fibrosarcoma cells | Potency, µM (series often up to 46.1 µM), inactives show at the top dose activity, negative = less viability, actives largely listed as cytotoxic | 1.6% of 360,000 active | AID 686970 | HT-1080-NT fibrosarcoma viability, CellTiter-Glo ATP luminescence, 48 h;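 also: NT is the 2HG producing partner of a matched IDH1 knockdown line; potency is read from the fitted curve at half-maximal effect; 0% = DMSO-treated cells and -100% = media-only wells without cells; nearly all actives have a fitted effect of over 55% in size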
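Viability of the 2HG-overproducing fibrosarcoma line after 48 hours of compound exposure at 37 degrees C was determined by luminescence with CellTiter-Glo, and concentration-effect curves were then fitted and categorized.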
* marks the source's active call; other numbers are inactive results; i = inactive; ? = inconclusive; / = not tested or not shown; ! = not confirmed by another sample. Unless noted, calls follow the shape of the dose curve; as a rule, active = well fitted curve in the direction sought with a large enough effect; inconclusive = small, poorly fitted or top-dose-only effect, or another doubt; inactive = no such curve, though single readings can be large; an effect the other way counts as inactive or inconclusive. Unless noted, % is scaled to controls: 0 for no effect and ±100 for the full control effect.

SMILES	KB-3-1 tox	KB-V1 cytotox	IL1B secr inh	HT1080 IDH1KD tx	HT1080NT lethal
O=[N+]([O-])c1cccc(C=NNc2ccccc2)c1	?	i	-65*	?	-20%
CC(C)(C)NC(=O)CN(C(=O)c1snc(C(=O)NC2CCCCC2)c1N)c1ccccc1F	?	?	?	-15%	-11%
COC(=O)c1sc(NC(=O)C2c3ccccc3Oc3ccccc32)c(C(=O)OC)c1C	i	12µM*	0	-17%	0%
O=C(c1ccccc1)C(c1ccccc1)[n+]1csc2ccccc21 (stereo not given)	i	i	/	/	/
CC(C)(C)c1ccc(-c2nc(C=O)c3ccccn23)cc1	i	16µM*	-3	2%	1%
CCOc1ccccc1NC(=O)NCCn1c(=O)oc2ccc(C)cc21	i	i	/	/	/
COc1ccc(-c2coc3c(C(=O)NCc4ccco4)cccc23)c(C)c1	i	?	-26	?	18µM*
COc1ccccc1CNC(=O)CCNS(=O)(=O)/C=C/c1ccc(C)cc1	i	i	-55*	3%	3%
COc1cc(NC(=O)CSc2nnnn2C2CCCC2)cc(OC)c1	i	i	21	5%	-2%
Cc1cc[n+](C(C)C(=O)c2ccc(-c3ccccc3)cc2)cc1 (stereo not given)	?	i	-58*	?	-30%
c1cncc(Nc2c3ccccc3nc3ccccc23)c1	?	?	-94*	?	?
N/C(=N\OC(=O)Nc1ccccc1)c1ncc([N+](=O)[O-])s1	?	?	-64*	21µM*	?
Cc1nc(C)c(C(=O)NNS(=O)(=O)c2ccc3ccccc3c2)s1	i	?	54	?	?
O=C(C1=C[C@H](C2CCCCC2)C[C@H](OCc2ccc(CO)cc2)O1)N1CCN(Cc2ccccc2)CC1	?	i	0	?	?
COc1ccc(NC(=O)NCc2ccncc2)cc1	i	i	-1	8%	5%
N#CCC(=O)N/N=C/c1cc(-c2ccccc2)n(-c2ccc(Cl)cc2)c1-c1ccccc1	i	i	29	21µM*	?
CC(NCc1ccc([N+](=O)[O-])cc1)C1COc2ccccc2O1 (stereo not given)	?	i	-13	-2%	-4%
CNc1nc(-c2ccc3c(c2)CCN3S(=O)(=O)c2ccccc2)c(C)s1	i	i	-12	?	-16%
Cc1ccc(C2CC(=O)C=C(NCc3ccccc3)C2)cc1 (stereo not given)	15µM*	21µM*	-17	21µM*	?
O=Cc1[nH]c2ccccc2c1N(C(=O)CCl)c1ccc([N+](=O)[O-])cc1	i	i	-67*	?	?
Cc1[nH]n(-c2nc(-c3cccc([N+](=O)[O-])c3)cs2)c(=O)c1C	i	16µM*	4	8%	1%
COC(=O)C1CSC(C(=O)OC)N1C(=O)CN1CCN(c2ccccc2)CC1 (stereo not given)	i	i	5	18%	11%
CC1(C)O[C@H]2[C@@H](O1)[C@@H](C(=O)Nc1ccccc1C(F)(F)F)O[C@@H]1OC(C)(C)O[C@@H]12	i	?	/	/	/
O=[N+]([O-])c1ccc(O)c(C=NNc2ccc(S(=O)(=O)O)cc2)c1	i	i	0	-2%	3%
COc1ccc(CCN(C)C(=O)c2cc(=O)c3ccccc3o2)cc1OC	i	?	-54*	29%	15%
SMILES	KB-3-1 tox	KB-V1 cytotox	IL1B secr inh	HT1080 IDH1KD tx	HT1080NT lethal
COC(=O)c1cn(CC(=O)N2CCCCCC2)c2ccccc12	i	i	-2	1%	4%
CC[n+]1ccc2cc(OC)c(OC)cc2c1Cc1ccc(OC)c(OC)c1	i	i	33	-14%	-3%
CC(C)C[C@H]1CN([C@@H](CC(C)C)CN2CCCC2CN2C(=S)NC[C@@H]2Cc2ccc(O)cc2)C(=S)N1CC1CCCCC1 (stereo not given in full)	?	21µM*	-2	3%	2%
CCCCOc1ccc(CC(=O)N(C)OC)cc1	i	i	/	/	/
Cc1ccc2[nH]c(=O)c(CN(Cc3ccc4c(c3)OCO4)Cc3nnnn3C3CCCC3)cc2c1	i	18µM*	-56*	-1%	-2%
O=C(/C=C/c1ccnc2ccccc12)c1cccs1	i	?	-118*	18µM*	18µM*
Cc1cccc(C)c1Nc1nnc(SCC(=O)c2ccc3c(c2)NC(=O)CO3)s1	i	i	47	7%	2%
CN1C(=O)/C(=C\C(=O)c2cccs2)c2ccccc21	?	?	-103*	?	10µM*
C=CCCN(C(C(=O)OC)C(C)C)S(=O)(=O)c1ccccc1Br (stereo not given)	i	i	17	8%	8%
CC(C)(C)C(=O)Nc1cccc(C(=O)OCc2cc(=O)n3nc(C4CC4)sc3n2)c1	i	i	/	/	/
O=C(NCCCN1CCOCC1)c1cnccn1	i	i	-6	10%	4%
COc1ccc(CCN(C)Cc2cccc3ccccc23)cc1OC	i	i	-16	-15%	-10%
O=C(/C=C/c1ccc([N+](=O)[O-])s1)N1CCN(c2ccccc2)CC1	i	i	-12	0%	-1%
CC(C)(C)C1CCc2onc(C(=O)Nc3ccc4c(c3)OCO4)c2C1 (stereo not given)	i	i	-29	13µM*	?
COc1ccc(CNc2nc(-c3ccccc3)nc3ccccc23)cc1OC	i	i	-62*	-28%	?
Cc1cccc(NC(=O)CSc2ncnc3sc(C)cc23)c1	i	i	-26	1%	-6%
CN(C)c1oc(-c2ccccc2Cl)nc1P(=O)(c1ccccc1)c1ccccc1	?	7.3µM*	-62*	-21%	-2%
CCOc1ccc(S(=O)(=O)Nc2cccc(C(=O)N3CCN(c4ccccc4O)CC3)c2)cc1	i	21µM*	-4	-13%	1%
Cc1ccc(-n2cc(CN(C)Cc3nccn3C)c(-c3ccc(F)cc3)n2)cc1	i	i	-139*	?	?
CCn1c(SCc2nc(CC(=O)Nc3ccccc3OC)no2)nnc1-c1cccs1	i	5.8µM*	-27	4%	3%
CSc1cc(-c2ccccc2)n(Cc2ccccc2Cl)c(=O)c1C#N	4.6µM*	?	9	0%	1%
COCCC(=O)N1CCC(Oc2ccc(C(=O)NC3Cc4ccccc4C3)cc2)CC1	i	4.1µM*	-4	-14%	-1%
CC(C)OCCCn1c(=O)c2ccccc2n2c(CCC(=O)O)nnc12	i	i	-11	14%	13%
